PubChem BioAssay (NCI)
The panel holds about 79,000 compounds, 15% with a hit somewhere; the sample as a whole holds those more often. Rule as the data show it: active = growth inhibition above about 70%; inactive = the rest.

Key:
[1] = NCI Yeast Anticancer Drug Screen. Data for the rad50 strain (AID 155);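 also: 0% = growth of vehicle-only cultures of the same strain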; details: S. cerevisiae rad50 strain growth inhibition; at 50.0 µM; active compounds read high
In short: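 Relative growth inhibition (compound vs vehicle) was measured in yeast with a defined repair-gene alteration.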

[2] = NCI Yeast Anticancer Drug Screen. Data for the mec2-1 strain (AID 157); details: S. cerevisiae mec2-1 strain, at 50.0 µM, active compounds read high
In short: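 Test agents were screened against the mec2-1 yeast strain, with defined DNA repair or cell cycle alteration. Growth was scored as inhibition against vehicle-only controls.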

[3] = NCI Yeast Anticancer Drug Screen. Data for the sgs1 mgt1 strain (AID 161);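 also: 0% = growth of cultures given vehicle only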; details: S. cerevisiae sgs1 mgt1 strain, at 50.0 µM, active compounds read high
In short: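 Read-out: growth inhibition vs vehicle controls. Cells: mutant yeast strain deficient in DNA damage repair.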

[4] = NCI Yeast Anticancer Drug Screen. Data for the cln2 rad14 strain (AID 165);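 also: 0% = growth equal to vehicle treated cultures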; details: S. cerevisiae cln2 rad14 strain, at 50.0 µM, active compounds read high
In short: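 Growth of compound-exposed yeast (cln2 rad14 genotype) measured and expressed as inhibition relative to vehicle.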

[5] = NCI Yeast Anticancer Drug Screen. Data for the bub3 strain (AID 167); details: S. cerevisiae bub3 mutant strain, at 50.0 µM, active compounds read high
In short: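 Screening used yeast with an engineered genetic alteration affecting cell cycle control. Compound-exposed cultures were compared with vehicle cultures, and reduced growth was taken as inhibition.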

[6] = NCI Yeast Anticancer Drug Screen. Data for the mlh1 rad18 strain (AID 175); details: S. cerevisiae mlh1 rad18 strain growth inhibition; at 50.0 µM; active compounds read high
In short: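 In this whole-cell yeast screen, a strain with altered DNA damage repair is challenged with compound, and its growth is measured against matched vehicle-treated controls.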

Measured: growth inhibition

CCOc1ccc(NC(=O)CC2SC(=Nc3ccc(C)cc3)NC2=O)cc1 (stereo unspecified)
inactive: [1] -12.7% | [2] -38.5% | [3] -5.3% | [4] 4.35% | [5] -31.9% | [6] -38%

CC12CCCC=C1N(C=O)c1ccccc12 (stereo unspecified)
inactive: [1] -6.1% | [2] 26.3% | [3] 14.7% | [4] 11.6% | [5] -28.1% | [6] 16.8%

O=C1OC[C@H]2[C@@H]1[C@H]1O[C@@H]2C2=C(CCC2)C1=O
inactive: [1] -27.4% | [2] -38.8% | [3] -43.5% | [4] -19.7% | [5] -30.9% | [6] -51.3%

CCOP(=O)(OCCN(C)C)C(c1ccccc1)c1ccccc1 (stereo unspecified)
inactive: [1] 19.9% | [2] -3.85% | [3] -10.8% | [4] -6.25% | [5] -9.75% | [6] 34.6%

CC(O)C(N=Cc1nc(-c2ccccc2)oc1O)C(=O)O (stereo unspecified)
inactive: [1] -3.25% | [2] -6.55% | [3] 0% | [4] 1.2% | [5] -0.15% | [6] 7.05%

CN1N(c2ccccc2)C(=O)C2=NC=C(C#N)C(=N)C21C (stereo unspecified)
inactive: [1] 14.9% | [2] 41% | [3] 24.6% | [4] 15.9% | [5] 19.5% | [6] 42.4%

Cc1cccc(C)c1NC(=S)NC(=O)c1cccc(Cl)c1
inactive: [1] -13.6% | [2] -23% | [3] -2.9% | [4] -10.5% | [5] -20.4% | [6] -16.6%

CCOC(=O)CC/C(C)=N/NC(=O)c1ccc[n+](C)c1
inactive: [1] -11.8% | [2] -3.65% | [3] -1.95% | [4] -29% | [5] -3.05% | [6] 2.65%

c1ccc([P+](Cc2ccc(C[P+](c3ccccc3)(c3ccccc3)c3ccccc3)cc2)(c2ccccc2)c2ccccc2)cc1
inactive: [1] 48.2% | [2] 35.6% | [3] 29.4% | [4] 40.5% | [5] 47.9% | [6] 37.5%

Cc1[nH]c(=O)[nH]c(=O)c1N
inactive: [1] 4.8% | [2] -10.4% | [3] -28.9% | [4] -19.4% | [5] -2.9% | [6] 2%

CCCC(=O)Oc1ccc(Cl)cc1
inactive: [1] 12.9% | [2] -4.45% | [3] 1.35% | [4] 20.1% | [5] 1.45% | [6] -6.65%

COc1ccc2nc3cc(Cl)ccc3c(NCCCC3CCCN4CCCCC34)c2c1 (stereo unspecified)
inactive: [1] 50% | [2] 40.5% | [3] 2% | [4] 6.15% | [5] 11.7% | [6] 38.4%

CC(=O)Nc1cccc(OCCOc2ccccc2[N+](=O)[O-])c1
inactive: [1] -0.6% | [2] -11.3% | [3] -8.65% | [4] 3.15% | [5] 4.7% | [6] 8.2%

COc1ccc(OC(C)C(=O)O)c2c1CCCC2=O (stereo unspecified)
inactive: [1] 21.6% | [2] 6.3% | [3] -17.1% | [4] 25.6% | [5] 5.15% | [6] 22.7%

Clc1ccc(NC2=NCCN=C(Nc3ccc(Cl)cc3)SS2)cc1
inactive: [1] 23.7% | [2] 14.2% | [3] 39.8% | [4] 17.4% | [5] 37.5% | [6] 20.7%

O=C(O)CCC(=O)CCc1ccccc1C(=O)O
inactive: [1] 12.3% | [2] -15.8% | [3] 4.3% | [4] -38.1% | [5] -23.1% | [6] 7.85%

COc1cc(/C=C/C(=O)NCCCCN)ccc1O
inactive: [1] 19.6% | [2] 8.9% | [3] 21.8% | [4] 9.6% | [5] 13% | [6] 19.7%

CCCNCCCCC(C)Nc1cc(OC)cc2cccnc12 (stereo unspecified)
inactive: [1] 7.1% | [2] -14.8% | [3] -15.6% | [4] -21.1% | [5] 8.2% | [6] 23.9%

Cc1cc(=O)[nH]c(NNC(C#N)c2c(O)ccc3ccccc23)n1 (stereo unspecified)
inactive: [1] 23.6% | [2] 13.2% | [3] 24.2% | [4] -2.9% | [5] 1.45% | [6] 12.9%

CC1(C)OC(=C(C#N)C#N)C(C#N)=C1/C=C/c1ccncc1
inactive: [1] 25.7% | [2] 29.4% | [3] 19.8% | [4] 18.2% | [5] 31.5% | [6] -2.45%

CC(=O)NC1(C#N)c2ccccc2-c2ccccc21
inactive: [1] 18.6% | [2] 4.2% | [3] 18.9% | [4] 9.3% | [5] 5.25% | [6] 4.55%

Cc1ncn(-c2ccccc2)c(=O)c1N=Cc1ccccc1
inactive: [1] -13.7% | [2] -17.1% | [3] -32.2% | [4] -8.85% | [5] -19.7% | [6] -10.3%

O=C1C=C(c2ccccc2)Sc2ccccc2N1
inactive: [1] 25.9% | [2] 34.5% | [3] 19.1% | [4] -1.4% | [5] 26.1% | [6] 53.2%

CC(C)CC(=O)CCc1ccccc1
inactive: [1] -45% | [2] -19.9% | [3] -46.9% | [4] -6.35% | [5] -29.1% | [6] -3.55%

O=C(O)C(Br)C(Br)C(=O)Nc1ccc(Br)cc1 (stereo unspecified)
inactive: [1] -6.35% | [2] -24.4% | [3] 22.8% | [4] -3.85% | [5] 34.1% | [6] 27.4%

CC(=O)C1CC=C(C)CC1 (stereo unspecified)
inactive: [1] -6.8% | [2] -9.55% | [3] 15.8% | [4] 14.6% | [5] -2.85% | [6] 2.6%

COc1cccc2c1C(CO)N1C(C#N)C3CC(C(=O)O)C(C1C2)N3C (stereo unspecified)
inactive: [1] 0.25% | [2] -5.9% | [3] -28.3% | [4] 3.4% | [5] 8% | [6] -2.45%

CC1(O)c2ccccc2-c2nc3ccccc3nc21 (stereo unspecified)
inactive: [1] 15.1% | [2] 14.4% | [3] -16.4% | [4] -11.8% | [5] -0.35% | [6] -15.4%

NCCCCCCNCc1cccc2ccccc12
inactive: [1] -9.85% | [2] -13.1% | [3] -9.7% | [4] 6.05% | [5] -10.3% | [6] -31.4%

NC12CCC(CC1)C2
inactive: [1] -14.3% | [2] 13.3% | [3] -14.1% | [4] -6.25% | [5] -10.4% | [6] -4.8%

CC(C)(C)OC(=O)C(C1NC2C(=O)OCC2(CO)S1)N1C(=O)c2ccccc2C1=O (stereo unspecified)
inactive: [1] 38.6% | [2] -1.65% | [3] 25.9% | [4] -6.35% | [5] -1.75% | [6] 12.5%

O=C1CCCC1C(O)(C(F)(F)F)C(F)(F)F (stereo unspecified)
inactive: [1] -24.8% | [2] -19.9% | [3] -8.05% | [4] 16.6% | [5] -12% | [6] -21.1%

O=C(NCc1ccccc1)C(c1ccccc1)c1ccccc1
inactive: [1] 1.85% | [2] 4.9% | [3] 2.6% | [4] 5.7% | [5] -9.1% | [6] 0.8%

COC(=O)C(=C/c1ccc(OC)cc1)/C(C(=O)O)=C(/C)c1ccccc1
inactive: [1] 9.9% | [2] 17.1% | [3] -14.2% | [4] -11.2% | [5] -18.6% | [6] -9.8%

O=C(O)c1cccnc1C(=O)Nc1cccc2ccccc12
inactive: [1] 13.1% | [2] 13.4% | [3] 12.6% | [4] 0.9% | [5] 10.2% | [6] -16.6%

OC1C=COC2COC(c3ccccc3)OC12 (stereo unspecified)
inactive: [1] 4.1% | [2] -8.95% | [3] 6.1% | [4] -21.1% | [5] -5.4% | [6] 10.2%

O=[N+]([O-])c1ccc(-c2ccccc2)c([N+](=O)[O-])c1
inactive: [1] -3.05% | [2] 0.35% | [3] -29.8% | [4] -31.9% | [5] 1.5% | [6] 17.6%

Oc1ccc(CCC2CCNCC2)cc1
inactive: [1] 7.75% | [2] 23.4% | [3] 7.7% | [4] -27.2% | [5] -11.1% | [6] -30.1%

OC(C(c1ccccc1)N1CCCCC1)C(O)(c1ccccc1)c1ccccc1 (stereo unspecified)
inactive: [1] 12.2% | [2] -3.15% | [3] 22.6% | [4] 24.9% | [5] 6.2% | [6] -0.5%

CC(C)(C)OC(=O)CC(c1ccccc1)c1ccccc1
inactive: [1] -11.5% | [2] -9.4% | [3] -8.7% | [4] -41.5% | [5] 49.1% | [6] -21.9%

CCN(CC)C(=O)C1CCN(Cc2c[nH]c3ccccc23)CC1
inactive: [1] -3.05% | [2] -6.85% | [3] -10.2% | [4] -53% | [5] 2.75% | [6] -0.2%
